Activity calls are given as the source filed them. The calls were made as follows: active = hit-call score of the fitted dose curve at least 0.9, where 1 is the maximum; inactive = score below 0.9.
Legend:
Settings in all cases: mRNA level, 48 h; actives raise or lower the signal
[1] = read-out: Alpha-fetoprotein (AFP) gene, AFP (gene 174); test: LTEA_HepaRG_AFP: Life Technologies and Expression Analysis (LTEA) Assay for Alpha-fetoprotein (AFP) gene using HepaRG (AID 2283472)
How it was run: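 Differentiated human HepaRG cells exposed 48 h in serum-free induction medium, 8-point half-log series from 100 uM in 0.5% DMSO, duplicate. AFP mRNA by qRT-PCR, normalized to ACTB, GAPDH, POLR2A; bidirectional fit vs DMSO.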

BCL2L11 (gene 10018) = test: LTEA_HepaRG_BCL2L11: Life Technologies and Expression Analysis (LTEA) Assay for Bcl-2 (BCL2L11) gene using HepaRG (AID 2283473)
How it was run: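 Cells were plated, cultured 48 h, switched to serum-free induction medium, then dosed in duplicate for 48 h at eight half-log concentrations up to 100 uM. Lysates underwent RNA isolation and TaqMan qRT-PCR; gain or loss versus DMSO was fitted.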

[2] = read-out: Apolipoprotein A-V (APOA5) gene, APOA5 (gene 116519); test: LTEA_HepaRG_APOA5: Life Technologies and Expression Analysis (LTEA) Assay for Apolipoprotein A-V (APOA5) gene using HepaRG (AID 2283474)
How it was run: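 Human liver HepaRG cells are treated 48 h with test chemicals (100 uM top, half-log dilutions, 0.5% DMSO). APOA5 mRNA induction or loss is measured by qRT-PCR relative to vehicle.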

[3] = read-out: Apoptosis regulator Bcl-2 (Homo sapiens) (UniProt P10415); test: LTEA_HepaRG_BCL2: Life Technologies and Expression Analysis (LTEA) Assay for Bcl-2 gene using HepaRG (AID 2283475)
How it was run: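 Differentiated human HepaRG cells in serum-free induction medium exposed 48 h, in duplicate, to 8-point half-log series from 100 uM in 0.5% DMSO. BCL2 mRNA by qRT-PCR (TaqMan/Fluidigm), normalized to ACTB, GAPDH, POLR2A; bidirectional fit against DMSO.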

[4] = read-out: Bcl-2 (BID) gene, BID (gene 637); test: LTEA_HepaRG_BID: Life Technologies and Expression Analysis (LTEA) Assay for Bcl-2 (BID) gene using HepaRG (AID 2283476)
How it was run: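 Gene expression by qRT-PCR in HepaRG cells after 48 h exposure, duplicate wells, eight half-log concentrations topping at 100 uM in 0.5% DMSO. Normalized to ACTB, GAPDH, POLR2A; bidirectional fitting relative to DMSO.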

Caspase-3 (Homo sapiens) = Caspase-3 (Homo sapiens) (UniProt P42574); test: LTEA_HepaRG_CASP3: Life Technologies and Expression Analysis (LTEA) Assay for cysteine-aspartic acid protease (CASP3) using HepaRG (AID 2283477)
How it was run: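 In HepaRG liver cells dosed for 48 h at up to 100 uM (eight-point, duplicate), CASP3 expression changes are scored by qRT-PCR. Activity is fitted in both directions with 0.5% DMSO as baseline.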

[5] = read-out: Cytochrome P450 (CYP24A1), CYP24A1 (gene 1591); test: LTEA_HepaRG_CYP24A1: Life Technologies and Expression Analysis (LTEA) Assay for Cytochrome P450 (CYP24A1) using HepaRG (AID 2283478)
How it was run: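 Human liver HepaRG cultures receive each chemical for 48 h across an eight-point half-log series topping at 100 uM in 0.5% DMSO. Induction or suppression of CYP24A1 mRNA is scored relative to vehicle after housekeeping-gene normalization.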

[6] = read-out: Cytochrome P450 (CYP1A2), CYP1A2 (gene 1544); test: LTEA_HepaRG_CYP1A2: Life Technologies and Expression Analysis (LTEA) Assay for Cytochrome P450 (CYP1A2) using HepaRG (AID 2283479)
How it was run: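 Assesses CYP1A2 mRNA in human HepaRG liver cells after 48 h chemical exposure at up to 100 uM. Values come from qRT-PCR with bidirectional curve fitting relative to DMSO.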

[7] = read-out: cysteine-aspartic acid protease (CASP8), CASP8 (gene 841); test: LTEA_HepaRG_CASP8: Life Technologies and Expression Analysis (LTEA) Assay for cysteine-aspartic acid protease (CASP8) using HepaRG (AID 2283480)
How it was run: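 Differentiated human HepaRG cells, plated 48 h then switched to serum-free induction medium, were exposed in duplicate for 48 h to 8 half-log concentrations up to 100 uM in 0.5% DMSO. CASP8 mRNA was quantified by qRT-PCR, normalized to ACTB/GAPDH/POLR2A.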

[8] = read-out: Cytochrome P450 (CYP2B6), CYP2B6 (gene 1555); test: LTEA_HepaRG_CYP2B6: Life Technologies and Expression Analysis (LTEA) Assay for Cytochrome P450 (CYP2B6) using HepaRG (AID 2283481)
How it was run: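 Using 48 h treatment of HepaRG cells in serum-free induction medium, concentrations spanned half-log steps from 100 uM in 0.5% DMSO vehicle. CYP2B6 mRNA induction or loss is scored by qRT-PCR against DMSO.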

CYP2C8 (gene 1558) = test: LTEA_HepaRG_CYP2C8: Life Technologies and Expression Analysis (LTEA) Assay for CYP2C8 using HepaRG (AID 2283483)
How it was run: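 Differentiated human HepaRG cells were exposed for 48 h in serum-free induction medium to eight half-log concentrations up to 100 uM in 0.5% DMSO, in duplicate. CYP2C8 mRNA was measured by TaqMan qRT-PCR, normalized to ACTB, GAPDH and POLR2A, and fitted bidirectionally against DMSO.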

CYP2C9 (gene 1559) = test: LTEA_HepaRG_CYP2C9: Life Technologies and Expression Analysis (LTEA) Assay for CYP2C9 using HepaRG (AID 2283484)
How it was run: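 Differentiated human HepaRG cells were exposed 48 h in serum-free induction medium to eight half-log concentrations up to 100 uM in 0.5% DMSO. CYP2C9 mRNA was measured by qRT-PCR, normalized to ACTB, GAPDH and POLR2A, and fitted bidirectionally against DMSO.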

CYP2E1 (gene 1571) = test: LTEA_HepaRG_CYP2E1: Life Technologies and Expression Analysis (LTEA) Assay for CYP2E1 using HepaRG (AID 2283485)
How it was run: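 HepaRG cells, plated 48 h, then exposed 48 h in serum-free induction medium to eight half-log concentrations from 100 uM in 0.5% DMSO, duplicate. CYP2E1 mRNA by qRT-PCR, normalized to ACTB/GAPDH/POLR2A; bidirectional fit versus DMSO.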

CYP4A11 (gene 1579) = test: LTEA_HepaRG_CYP4A11: Life Technologies and Expression Analysis (LTEA) Assay for CYP4A11 using HepaRG (AID 2283486)
How it was run: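 Readout is CYP4A11 mRNA induction or suppression (qRT-PCR, ACTB/GAPDH/POLR2A normalization) in human HepaRG cells after 48 h chemical treatment, concentrations to 100 uM in 0.5% DMSO, fitted bidirectionally against vehicle.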

[9] = read-out: Cytochrome P450 3A4 (Homo sapiens) (UniProt P08684); test: LTEA_HepaRG_CYP3A4: Life Technologies and Expression Analysis (LTEA) Assay for CYP3A4 using HepaRG (AID 2283487)
How it was run: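 Differentiated HepaRG cells, plated 48 h, then dosed 48 h in serum-free induction medium with 0.5% DMSO, 8 half-log concentrations up to 100 uM, duplicate. CYP3A4 mRNA by qRT-PCR, normalized to ACTB/GAPDH/POLR2A; bidirectional fit versus DMSO.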

[10] = read-out: DNA damage-inducible transcript 3 (DDIT3), DDIT3 (gene 1649); test: LTEA_HepaRG_DDIT3: Life Technologies and Expression Analysis (LTEA) Assay for DNA damage-inducible transcript 3 (DDIT3) using HepaRG (AID 2283488)
How it was run: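 HepaRG cells, 48 h after plating, exposed 48 h in serum-free induction medium to 8 half-log concentrations up to 100 uM in 0.5% DMSO, in duplicate. DDIT3 mRNA measured by TaqMan qRT-PCR, normalized to ACTB, GAPDH and POLR2A. Fitted bidirectionally against DMSO.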

[11] = read-out: Pro-epidermal growth factor (Homo sapiens) (UniProt P01133); test: LTEA_HepaRG_EGF: Life Technologies and Expression Analysis (LTEA) Assay for Epidermal growth factor (EGF) using HepaRG (AID 2283489)
How it was run: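 EGF expression changes in human HepaRG cells are scored by bidirectional fitting relative to 0.5% DMSO controls. Chemicals are tested at eight half-log concentrations up to 100 uM for 48 h in serum-free induction medium.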

[12] = read-out: Early growth response protein 1 (EGR1) transcription factor, EGR1 (gene 1958); test: LTEA_HepaRG_EGR1: Life Technologies and Expression Analysis (LTEA) Assay for Early growth response protein 1 (EGR1) transcription factor using HepaRG (AID 2283490)
How it was run: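 Differentiated human HepaRG cells in serum-free induction medium were exposed in duplicate for 48 h to eight concentrations (top 100 uM, half-log steps) in 0.5% DMSO. EGR1 mRNA was quantified by qRT-PCR, normalized to ACTB, GAPDH and POLR2A, and fitted bidirectionally versus DMSO.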

[13] = read-out: Ezrin (EZR), EZR (gene 7430); test: LTEA_HepaRG_EZR: Life Technologies and Expression Analysis (LTEA) Assay for Ezrin (EZR) using HepaRG (AID 2283491)
How it was run: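 EZR transcript levels came from Fluidigm qRT-PCR and were normalized to three housekeeping genes after 48 h chemical exposure of HepaRG cells. Dosing used an 8-point half-log series with a 100 uM top concentration in 0.5% DMSO, tested in duplicate; both directions were fitted versus vehicle.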

[14] = read-out: Cytochrome P450 2C19 (Homo sapiens) (UniProt P33261); test: LTEA_HepaRG_CYP2C19: Life Technologies and Expression Analysis (LTEA) Assay for CYP2C19 using HepaRG (AID 2283482)
How it was run: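 Human HepaRG liver cells received test chemicals for 48 h (highest 100 uM, half-log dilutions in 0.5% DMSO). CYP2C19 mRNA induction or loss is read by multiplexed qRT-PCR and fitted in both directions versus vehicle.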

Measured: AC50

Chain of Caspase-3 (Homo sapiens) (P42574 whole entry, looked up): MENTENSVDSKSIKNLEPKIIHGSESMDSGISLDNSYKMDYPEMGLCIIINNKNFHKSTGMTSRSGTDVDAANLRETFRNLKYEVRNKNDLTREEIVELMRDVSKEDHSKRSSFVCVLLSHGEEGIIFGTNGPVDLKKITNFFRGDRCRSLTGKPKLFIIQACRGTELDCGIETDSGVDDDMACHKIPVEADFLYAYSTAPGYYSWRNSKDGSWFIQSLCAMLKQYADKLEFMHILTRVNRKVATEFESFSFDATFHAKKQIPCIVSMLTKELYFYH
Chain of Cytochrome P450 3A4 (Homo sapiens) (P08684 whole entry, looked up): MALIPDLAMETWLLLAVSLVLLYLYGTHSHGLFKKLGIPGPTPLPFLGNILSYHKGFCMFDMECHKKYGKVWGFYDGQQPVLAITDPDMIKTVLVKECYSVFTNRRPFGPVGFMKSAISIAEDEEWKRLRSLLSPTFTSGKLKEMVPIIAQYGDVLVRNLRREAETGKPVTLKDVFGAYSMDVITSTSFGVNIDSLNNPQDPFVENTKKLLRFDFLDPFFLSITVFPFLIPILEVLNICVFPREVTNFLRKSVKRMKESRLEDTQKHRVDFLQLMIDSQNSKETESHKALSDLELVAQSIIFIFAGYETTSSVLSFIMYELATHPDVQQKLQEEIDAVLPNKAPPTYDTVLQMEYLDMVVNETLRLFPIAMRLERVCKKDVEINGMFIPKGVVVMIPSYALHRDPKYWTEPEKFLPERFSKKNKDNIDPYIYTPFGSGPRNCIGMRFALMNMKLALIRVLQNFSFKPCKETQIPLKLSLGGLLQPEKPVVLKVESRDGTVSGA
Chain of Apoptosis regulator Bcl-2 (Homo sapiens) (P10415 whole entry, looked up): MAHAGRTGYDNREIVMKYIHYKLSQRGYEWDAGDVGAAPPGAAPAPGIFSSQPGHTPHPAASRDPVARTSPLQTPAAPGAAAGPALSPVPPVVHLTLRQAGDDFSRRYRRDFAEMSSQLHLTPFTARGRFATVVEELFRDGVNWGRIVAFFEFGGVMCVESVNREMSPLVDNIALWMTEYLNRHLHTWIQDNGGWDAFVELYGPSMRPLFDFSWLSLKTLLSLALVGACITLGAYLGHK
Chain of Cytochrome P450 2C19 (Homo sapiens) (P33261 whole entry, looked up): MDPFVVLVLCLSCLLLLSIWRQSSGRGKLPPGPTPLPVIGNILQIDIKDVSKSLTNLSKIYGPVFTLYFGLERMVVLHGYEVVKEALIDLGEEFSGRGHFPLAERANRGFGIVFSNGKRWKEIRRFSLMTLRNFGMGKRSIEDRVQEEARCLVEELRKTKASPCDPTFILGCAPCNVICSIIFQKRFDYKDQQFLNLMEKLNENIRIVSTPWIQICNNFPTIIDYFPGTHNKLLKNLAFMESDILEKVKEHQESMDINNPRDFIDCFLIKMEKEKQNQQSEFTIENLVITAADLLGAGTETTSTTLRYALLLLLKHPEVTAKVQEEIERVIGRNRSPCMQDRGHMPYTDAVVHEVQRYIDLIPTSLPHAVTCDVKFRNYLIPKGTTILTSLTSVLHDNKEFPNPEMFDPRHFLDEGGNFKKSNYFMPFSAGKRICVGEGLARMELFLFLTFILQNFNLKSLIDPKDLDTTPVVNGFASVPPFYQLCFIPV

C=CCc1ccc2c(c1)OCO2
active: [8] 18.4 µM
not listed: [14]
inactive: all other assays above

N#CC(Br)Br
not listed: [14]
inactive: all other assays above

CCCCCOC(=O)c1ccccc1C(=O)OCCCCC
active: CYP4A11 (gene 1579) 50 µM
not listed: [14]
inactive: all other assays above

CCC(C)c1ccc(O)cc1 (centres undefined)
not listed: [14]
inactive: all other assays above

c1ccc2c(c1)oc1ccccc12
active: [6] 50 µM | [8] 0.0679 µM
not listed: [9]
inactive: all other assays above

[Cl-].[Cl-].[Hg+2]
active: [6] 50 µM
not listed: [14]
inactive: all other assays above

Source: PubChem BioAssay (EPA / NIEHS)
